This is part of a sample that, as a whole, favours compounds with a hit. Of some 83,000 tested, about 20% had one in any assay.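 Each cell line was grown in a 96-well plate and treated with one concentration of compound for 48 hours. Values below 10 were considered active.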 A number with no mark means an inactive call. Calls of active or inactive are those of the source.
Tested on: HL-60(TB) leukemia
Assay: NCI-60 one-dose screen, 48 h (100 = growth as untreated, 0 = no growth, -100 = all killed)
Details: 10 µM unless noted

Compound	growth
N#Cc1c(-c2ccc(Cl)cc2)csc1NC(=O)Nc1cccc(C(F)(F)F)c1	-13% (active)
COc1ccc2cc(-c3cc(OC)c(OC)c(OC)c3)c(=O)oc2c1	55.3%
COc1ccc(N=C(c2ccccc2)C2C(=O)c3ccccc3C2=O)cc1	61.3%
CCN(CC)CCOC(COc1cc(C)cc(C)c1)COc1cc(C)cc(C)c1	20.3%
CC(C)=CCCC(C)c1ccc(C)c2c1OCN(CC1CCNCC1)C2 (stereo not given)	13.8%
COc1ccc(/C=C2\SC(=O)N(CN3CCN(c4cc5c(cc4F)c(=O)c(C(=O)O)cn5C4CC4)CC3)C2=O)cc1	109%
COc1cc2oc3cc(=O)cc4oc(-c5ccccc5)cc(c2c2c1CCC(c1ccccc1)O2)c43 (stereo not given)	138%
C[C@H](NC(=O)c1snnc1C1CC1)c1c(F)cccc1Cl	146%
CCOC(=O)[C@@H]1CSC(CC)=C(C(=O)O)N1	-17.3% (active)
COc1ccc2nc(C)cc(Nc3ccccc3O)c2c1	5.11% (active)
CCCCOC(OCCCC)c1ccccc1	96.7%
CSC1=CC(=O)c2ccccc2C1=O	-49.5% (active)
COC1=CC(c2ccc[nH]2)=N/C1=C\c1[nH]c(C)c(C)c1CCC(=O)OCc1ccccc1	-39.1% (active)
COC(=O)[C@]1(C)CC[C@]2(C)CC[C@]3(C)C(=CC(=O)[C@@H]4[C@@]5(C)CCC(=O)NC(C)(C)[C@@H]5CC[C@]43C)[C@@H]2C1	1.31% [100 µM] (active)
O=[N+]([O-])c1c(O)c(CNCCCO)cc(CNCCCO)c1O	75.8%
COc1cc2nc(-c3ccc(-c4nn[nH]n4)cc3)[nH]c(=O)c2cc1OC	93.8%
N#CC(=S)Nc1ccc(Cl)c(Cl)c1	8.99% (active)
C=C1C(=O)O[C@H]2[C@H]1CC/C(COC(=O)CCCCCCCC(=O)OC/C1=C/CC[C@@]3(C)O[C@H]3[C@H]3OC(=O)C(=C)[C@@H]3CC1)=C\CC[C@@]1(C)O[C@@H]21	-18.3% (active)
CC(=O)Oc1cccc(OC(C)=O)c1OC(C)=O	103%
CCN1C(=O)N(CC)C2C1NN=c1s/c(=C\c3ccccc3F)c(=O)n12 (stereo not given)	-48.1% (active)

Compound	growth
CC[N+](CCCCCCCCCC[N+](CC)(c1ccccn1)c1ccccn1)(c1ccccn1)c1ccccn1	-50.7% (active)
CCOC(=O)/C(C#N)=C(/CC)OCC	95%
COc1ccc2nc(-c3ccc(-c4noc(-c5cc(OC)c(OC)c(OC)c5)n4)cc3)[nH]c2c1	74.4%
CN1CCN(Cc2ccc(NC(=O)c3cncc(C#Cc4cncn5ccnc45)c3)cc2C(F)(F)F)CC1	20.2%
C/C(=C(/c1ccc(Cl)cc1)c1ccc(OCCCN(C)C)cc1)c1ccc(Cl)cc1	72.9%
Nc1ncnc2c1N=C(c1ccc([N+](=O)[O-])cc1)CC(c1ccc3c(c1)OCO3)N2 (stereo not given)	105%
CC(=O)c1ccc2c(c1)CCc1ccccc1-2	126%
COc1cc(CNC(=O)CCCC/C=C/C(C)C)ccc1O	91.1%
Cc1nc2cccc(NCCCCC(=O)NO)c2c(=O)n1-c1ccccc1	42.8%
Clc1nccc2c(-c3csc(-c4c[nH]c5ccccc45)n3)c[nH]c12	29.4%
O=[N+]([O-])c1ccc(N=Nc2c(NNc3ccc([N+](=O)[O-])cn3)cc(S(=O)(=O)O)c3ccccc23)nc1	94.9%
CC12CCC(O)CC1=CCC1C2CCC2(C)C3=NN=CC3CC12 (stereo not given)	103%
Oc1ccc2cc(Br)ccc2c1-c1c(O)ccc2cc(Br)ccc12	81.2%
CCCn1cc(/C=N\N=C2\C(=O)Nc3ccc(C)cc32)c2ccccc21	-22.6% (active)
COc1cc2ncnc(Nc3ccc(Oc4ccnc(C)c4)c(C)c3)c2cc1NC(=O)CC1CCSS1 (stereo not given)	-45.8% (active)
COc1cc(/C=C/C(=O)N2CCN(C(=O)/C=C/c3cc(OC)c(OC)c(OC)c3)CC2)cc(OC)c1OC	91.7%
Cc1cccc(C)c1-c1cc(Cc2ccc(Cl)cc2)c(=O)[nH]n1	90.8%
c1ccc(-c2nc3sc(-c4ccccc4)cn3n2)cc1	78.8%
CCN1CCN(c2nc3ccccc3c3c(=O)c4ccccc4sc23)CC1	76.4%
Cc1c(N2CCCCC2)[nH]c2ccccc12	101%
